In publication PMC10726135, “HNF4α isoforms regulate the circadian balance between carbohydrate and lipid metabolism in the liver” one finds binding signal data, which are given here for 42 sequences.

Over roughly 18,000 sequences, “log2 normalized intensity” has its median near 0.36; the highest 2% begin near 7.3. The sample holds the highest values, similar sequences and a random draw of the others, so the mix is not that of the screen.

This test deals with T1, HNF4alpha8 (COS-7 nuclear extract) (Homo sapiens, UniProt P41235-5 1-452).
T1 sequence: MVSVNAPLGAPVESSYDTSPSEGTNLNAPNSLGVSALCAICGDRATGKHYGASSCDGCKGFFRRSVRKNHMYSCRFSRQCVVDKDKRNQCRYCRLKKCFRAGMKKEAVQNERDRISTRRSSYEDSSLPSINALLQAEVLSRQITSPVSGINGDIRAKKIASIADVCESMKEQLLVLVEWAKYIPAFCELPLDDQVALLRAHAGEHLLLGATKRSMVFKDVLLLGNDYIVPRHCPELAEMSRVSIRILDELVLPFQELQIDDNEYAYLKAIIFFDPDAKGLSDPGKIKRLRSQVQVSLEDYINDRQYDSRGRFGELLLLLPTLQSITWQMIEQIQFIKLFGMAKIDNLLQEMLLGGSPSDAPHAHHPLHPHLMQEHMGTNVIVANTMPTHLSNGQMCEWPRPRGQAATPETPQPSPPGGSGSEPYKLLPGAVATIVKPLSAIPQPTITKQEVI
Description: protein-binding microarray; COS-7 nuclear extract on double-stranded Agilent 4x180k PBM; binding buffer, salt, pH and temperature not given in the material; high values mean tight binding. Conditions: chain copies: 2; label: 3' end of strand 1 on the slide; dsDNA, one strand shown. The method in brief: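 Nuclear extracts of COS-7 cells transiently transfected with a human HNF4α isoform were applied to a custom Agilent SurePrint G3 4x180k array bearing ~44,000 double-stranded ~60-nt test sequences, each in quadruplicate. The bound protein was imaged on an Agilent G2565CA scanner at 2-µm resolution. Binding signal is the normalized, background-corrected gProcessedSignal from Agilent software.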
For the sequence “CCCTGCCTGACCTGCCCTTTGTCCCTCCTGGCCTAGGGAGATTAGAGTATCGGTCGA”, the binding signal worked out at 5.06 log2 normalized intensity.

On to “AACATCATAGAGTGTACTTATGCAGACCTGGCCTAGGGAGATTAGAGTATCGGTCGA”, for which the binding signal was 0.968 log2 normalized intensity.

As for “GAGACAGCTCCACAGCTGGACTTTGGCTGCGCCTAGGGAGATTAGAGTATCGGTCGA”, the binding signal was 6.17 log2 normalized intensity.

“CCTGGTGACCTTTGTTTGGTCAAATACCTAGCCTAGGGAGATTAGAGTATCGGTCGA”: the binding signal was 3.66 log2 normalized intensity.

As for “GATGCTAGGTTTGTGAGTCCAAAGGTCAGCGCCTAGGGAGATTAGAGTATCGGTCGA”, the binding signal stood at 9.81 log2 normalized intensity.

Turning to “GAACAGGTCAAAGGTCAGTTTCTTTAAGACGCCTAGGGAGATTAGAGTATCGGTCGA”, the binding signal was 7.63 log2 normalized intensity.

As to “CCGCGGCGGGCCCTCGACCTTTGCCCTCCAGCCTAGGGAGATTAGAGTATCGGTCGA”, the binding signal was 9.76 log2 normalized intensity.

As for “CAAGCTGACAAACATGTATCAGTGATAGACGCCTAGGGAGATTAGAGTATCGGTCGA”, the binding signal amounted to -0.0274 log2 normalized intensity.

As to “CCTGAGCCTGGACCTTGGAATGTCAAGATTGCCTAGGGAGATTAGAGTATCGGTCGA”, the binding signal came to 3.05 log2 normalized intensity.

For “CTGTTTGACCAAAGCTACTCATCATGAACTGCCTAGGGAGATTAGAGTATCGGTCGA”, the binding signal was 0.948 log2 normalized intensity.

For the sequence “CTGCCCTTCTGACCTCCCAGGGATACTGTGGCCTAGGGAGATTAGAGTATCGGTCGA”, the binding signal amounted to 2.99 log2 normalized intensity.

Take “TCTTTAAGGACCACATCAAAGGTCATCTCTGCCTAGGGAGATTAGAGTATCGGTCGA”: the binding signal amounted to 5.09 log2 normalized intensity.

As for “TCTTCTCAGTGTTTTGGGTCCTACAGAACCGCCTAGGGAGATTAGAGTATCGGTCGA”, the binding signal came out at 0.643 log2 normalized intensity.

Take “AGAGTTAGGGCCTTGCTATGGAGTGGACTTGCCTAGGGAGATTAGAGTATCGGTCGA”: the binding signal stood at 3.91 log2 normalized intensity.

Consider “AGGATGTGTGCTCGAGGTGGACTTTCCCCCGCCTAGGGAGATTAGAGTATCGGTCGA”, for which the binding signal was found to be 6.75 log2 normalized intensity.

In the case of “GACCTTCAGATGCAGTCCAGAAGGTCAGGAGCCTAGGGAGATTAGAGTATCGGTCGA”, the binding signal came out at 4.19 log2 normalized intensity.

On to “AGGCCCTCGGCATCATGCCCTTTGGCCCCCGCCTAGGGAGATTAGAGTATCGGTCGA”, for which the binding signal stood at 7.71 log2 normalized intensity.

As for “AGTCCAAAGGTCAGCCGGGGAAGGTGCAGGGCCTAGGGAGATTAGAGTATCGGTCGA”, the binding signal was 5.55 log2 normalized intensity.

“AGCAAACACAAACTATGACCTTTGAAACTTGCCTAGGGAGATTAGAGTATCGGTCGA”: the binding signal amounted to 7.82 log2 normalized intensity.

For the sequence “GACTGTCTTAGGAAAGAACAGGTCAAAGGTGCCTAGGGAGATTAGAGTATCGGTCGA”, the binding signal turned out to be 5.06 log2 normalized intensity.

For the sequence “CTGACATTCTCCACTTGGTGACTGTCATTTGCCTAGGGAGATTAGAGTATCGGTCGA”, the binding signal worked out at 0.274 log2 normalized intensity.

As for “TTCCTCCCTTGGAATGTGACCTTAGACCCCGCCTAGGGAGATTAGAGTATCGGTCGA”, the binding signal worked out at 8.83 log2 normalized intensity.

Regarding “TGAGCCATCCTGAACAAATGTACTGGATATGCCTAGGGAGATTAGAGTATCGGTCGA”, the binding signal was -0.391 log2 normalized intensity.

On to “AATTGACCTTTGATCACTCATGGGCAAGATGCCTAGGGAGATTAGAGTATCGGTCGA”, for which the binding signal stood at 6.41 log2 normalized intensity.

Turning to “CCCTTCCTGCTTCCAGGCTTGTACCTTGACGCCTAGGGAGATTAGAGTATCGGTCGA”, the binding signal was 3.23 log2 normalized intensity.

Take “CTTCAAGTCAGTCAAAATGAATAGTCCTTTGCCTAGGGAGATTAGAGTATCGGTCGA”: the binding signal amounted to 0.855 log2 normalized intensity.

For the sequence “TTGATTTAACATTTGTGATCTGGCACAAATGCCTAGGGAGATTAGAGTATCGGTCGA”, the binding signal amounted to 0.366 log2 normalized intensity.

On to “AAAAAAAAAAATTACTGACCCTTGCACTGTGCCTAGGGAGATTAGAGTATCGGTCGA”, for which the binding signal stood at 5.45 log2 normalized intensity.

As for “ATCCTGCAGTTCCTGATCTTTGACCTGGAGGCCTAGGGAGATTAGAGTATCGGTCGA”, the binding signal worked out at 6.23 log2 normalized intensity.

As to “GCATGGAATGACTTTGGGGAAATGACCTTTGCCTAGGGAGATTAGAGTATCGGTCGA”, the binding signal was 7.96 log2 normalized intensity.

“TCCTAGACCTTTGACCTTTATACCTGTACGGCCTAGGGAGATTAGAGTATCGGTCGA”: the binding signal was 6.76 log2 normalized intensity.

In the case of “CCTGTCTGACAGGATGAATTTATTGCCCTCGCCTAGGGAGATTAGAGTATCGGTCGA”, the binding signal is 3.21 log2 normalized intensity.

In the case of “CTGCAGATTGACTCAGGCATTCTGACCTTTGCCTAGGGAGATTAGAGTATCGGTCGA”, the binding signal stood at 7.32 log2 normalized intensity.

In the case of “GGCAGGGCCAGATAAAGCAGGTTGTACCTTGCCTAGGGAGATTAGAGTATCGGTCGA”, the binding signal was 3.15 log2 normalized intensity.

As for “CAGGACTGCGTAACTTACAGTGCACTTTGAGCCTAGGGAGATTAGAGTATCGGTCGA”, the binding signal came to 5.6 log2 normalized intensity.

Consider “TTATCTCAGATGAGACTTTGGACTTTTGAAGCCTAGGGAGATTAGAGTATCGGTCGA”, for which the binding signal stood at 8.04 log2 normalized intensity.

Consider “GGACCTGAGGCTTTTGAGTCAATAATGGACGCCTAGGGAGATTAGAGTATCGGTCGA”, for which the binding signal was 1.38 log2 normalized intensity.

In the case of “CACTGGGGTCATGGAGCTGGAGGGCAAAGGGCCTAGGGAGATTAGAGTATCGGTCGA”, the binding signal stood at 4.08 log2 normalized intensity.

On to “CCACACAGCACGTAATAGTTCATGAAATGGGCCTAGGGAGATTAGAGTATCGGTCGA”, for which the binding signal came to 0.614 log2 normalized intensity.

In the case of “ATAAGGTAACAGGCCAAAGGGCAAGAACAAGCCTAGGGAGATTAGAGTATCGGTCGA”, the binding signal came to 3.1 log2 normalized intensity.

Take “TAATTGCCCTTTGCCCTTTGCCCAACCCTCGCCTAGGGAGATTAGAGTATCGGTCGA”: the binding signal was found to be 7.74 log2 normalized intensity.

As to “TTAGGATGACCTTTAGATTCTTACAGGCAAGCCTAGGGAGATTAGAGTATCGGTCGA”, the binding signal was 4.57 log2 normalized intensity.
